Test results taken from PubChem BioAssay.
Records with an inconclusive call do not appear. Unmarked numbers belong to inactive results. Calls of active or inactive are those of the source.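 The calls were made as follows, unless noted: active = cell viability at or below a set limit in both duplicate runs, the limit being the all-compound median minus 4 SD (cut at about 23% in these data, passing the limit was not always enough); inconclusive = no clear call, values can overlap the other calls; inactive = the rest.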

experiment: growth suppression of beta-catenin knockout HCT116, pilot screen, human colon tumor cells (AID 823); conditions: CellTiter-Glo, 60 h, at 10 µM, hits give low values;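 also: 0% = wells killed by 20 µM Hyamine and 100% = untreated DMSO cell wells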

Compound | viability
O=C(CSc1ccccn1)c1ccc(F)cc1 | 100%
O=C(CCn1c(=O)oc2ccccc21)NCc1ccc2c(c1)OCO2 | 100%
COc1ccc(-n2c(=O)c3ccccc3n(CC(=O)NC3CCCC3)c2=O)c(OC)c1 | 98.2%
O=C(Nc1ccc(F)cc1)C1CCCN(S(=O)(=O)c2cccc3cccnc23)C1 (stereo not given) | 80.8%
COc1ccc(CCNC(=O)CCn2c(=O)oc3ccccc32)cc1OC | 105%
O=C(CCS(=O)(=O)c1cccc2nonc12)NCCc1ccccc1Cl | 91.2%
Cc1ccc(S(=O)(=O)N(CC(=O)N2CCCC2)C2CCCCC2)cc1 | 99%
Cc1ccc(N2C(=O)C(Cl)=C(NCCO)C2=O)c(C)c1 | 105%
Cc1cccn2cc(-c3ccc(F)cc3)nc12 | 87.2%
CSc1nc2ccc(NS(=O)(=O)c3ccc4c(c3)OCCO4)cc2s1 | 90.8%
Cc1cc(Nc2ccc3c(c2)OCCO3)n2nc(C)nc2n1 | 106%
O=C(COc1ccc(S(=O)(=O)NC2CCCCC2)cc1)Nc1ccc2c(c1)OCCO2 | 84%
COc1ccc(OC)c2c1sc(=NC(=O)CN1C(=O)CCC1=O)n2C | 92.7%
Cc1occc1C(=O)Nc1nnc(-c2ccncc2)s1 | 100%
Cc1nnc(SCC(=O)Nc2ccc3c(c2)OCO3)o1 | 102%
O=C(CSC1=NS(=O)(=O)c2ccccc21)Nc1ccccc1 | 94.3%
CCOC(=O)Cc1csc(NC(=O)COc2ccc(N(C)S(=O)(=O)c3cccs3)cc2)n1 | 71%
Cn1cc(SCC(=O)N2CCN(c3ccccc3)CC2)c2ccccc21 | 91.3%
COc1ccc(C(=O)Nc2ccc(Cl)cc2C(=O)NCc2ccco2)cc1OC | 73.4%
Cc1cccc(N=C(N2CCOCC2)P(=O)(N2CCOCC2)N2CCOCC2)c1 | 98.1%

Compound | viability
COc1cccc(-n2c(Cc3cc(=O)[nH]c(=O)[nH]3)nnc2SCC(=O)Nc2ccccc2)c1 | 107%
Cc1ccc(C)c(SCC(=O)OCC(=O)Nc2ccc(S(=O)(=O)N3CCOCC3)cc2)c1 | 97.8%
CC(C)n1c(NCc2cc(Cl)ccc2O)nc2ccccc21 | 88.8%
c1ccc2c(c1)CCN(c1nc3ccccc3n3cnnc13)C2 | 65.1%
CC1CCN(S(=O)(=O)c2ccc(NC(=O)c3cccs3)cc2)CC1 | 85.5%
CCCCOc1ccc(C2(C)CC(=O)NC2=O)cc1 (stereo not given) | 95.3%
COc1ccc(C2C(C(=O)Nc3cccnc3)=C(C)Nc3nc(-c4ccco4)nn32)cc1 (stereo not given) | 108%
CN(CCNC(=O)C1CC(=O)N(C2CCCC2)C1)Cc1ccccc1 (stereo not given) | 98.6%
O=C(NCCCN1CCCC1=O)c1ccccc1NS(=O)(=O)c1ccc(F)cc1 | 88.9%
CCOC(=O)c1sc2nc3n(c(=O)c2c1C)CCCCC3 | 87.5%
CS(=O)(=O)N(CC(=O)NCc1ccco1)c1ccc(Cl)c(C(F)(F)F)c1 | 92.8%
CC(NS(=O)(=O)c1ccc(Br)cc1)C(c1cccs1)N1CCN(C)CC1 (stereo not given) | 78.2%
CCOC(=O)C1Cn2c(nc3c(c2=O)C(C)(CC)Cc2ccccc2-3)S1 (stereo not given) | 82.1%
COc1cccc(N2CCN(c3ncnc4c3cnn4-c3ccc(C)cc3C)CC2)c1 | 7.71% (active)
COc1ccc(N2CSC3=C(C#N)C(c4ccc(OC)c(OC)c4)CC(=O)N3C2)c(OC)c1 (stereo not given) | 79.5%
COc1ccc(-n2cnnc2)cc1 | 98.2%
COc1ccc(OCc2nnc3n2N=C(c2ccc(OC)cc2)CS3)cc1 | 69.9%
O=C(Nn1nnnc1Nc1ccccc1)C12CC3CC(CC(C3)C1)C2 | 85.2%
Cc1ccc(CCNC(=O)CS(=O)Cc2nc(-c3cccc(C)c3)oc2C)cc1 (stereo not given) | 85.3%
COCCCNC(=O)Cn1ncc2ccsc2c1=O | 107%

experiment: growth suppression of PTEN-deleted HCT116, pilot screen, cell-based, HCT116 clonal line, CellTiter-Glo (AID 824;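 active = viability at or below 27.92% in each of two runs, the all-compound median minus 4 SD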;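 also: 0% = 20 µM Hyamine control and 100% = vehicle cell control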); conditions: 60 h, at 10 µM, hits give low values

Compound | viability
O=C(CSc1ccccn1)c1ccc(F)cc1 | 102%
O=C(CCn1c(=O)oc2ccccc21)NCc1ccc2c(c1)OCO2 | 91.3%
COc1ccc(-n2c(=O)c3ccccc3n(CC(=O)NC3CCCC3)c2=O)c(OC)c1 | 96.2%
O=C(Nc1ccc(F)cc1)C1CCCN(S(=O)(=O)c2cccc3cccnc23)C1 (stereo not given) | 80.3%
COc1ccc(CCNC(=O)CCn2c(=O)oc3ccccc32)cc1OC | 97.9%
O=C(CCS(=O)(=O)c1cccc2nonc12)NCCc1ccccc1Cl | 82.9%
Cc1ccc(S(=O)(=O)N(CC(=O)N2CCCC2)C2CCCCC2)cc1 | 95%
Cc1ccc(N2C(=O)C(Cl)=C(NCCO)C2=O)c(C)c1 | 100%
Cc1cccn2cc(-c3ccc(F)cc3)nc12 | 82.9%
CSc1nc2ccc(NS(=O)(=O)c3ccc4c(c3)OCCO4)cc2s1 | 88.4%
Cc1cc(Nc2ccc3c(c2)OCCO3)n2nc(C)nc2n1 | 102%
O=C(COc1ccc(S(=O)(=O)NC2CCCCC2)cc1)Nc1ccc2c(c1)OCCO2 | 70.8%
COc1ccc(OC)c2c1sc(=NC(=O)CN1C(=O)CCC1=O)n2C | 87.4%
Cc1occc1C(=O)Nc1nnc(-c2ccncc2)s1 | 104%
Cc1nnc(SCC(=O)Nc2ccc3c(c2)OCO3)o1 | 95.1%
O=C(CSC1=NS(=O)(=O)c2ccccc21)Nc1ccccc1 | 104%
CCOC(=O)Cc1csc(NC(=O)COc2ccc(N(C)S(=O)(=O)c3cccs3)cc2)n1 | 80.3%
Cn1cc(SCC(=O)N2CCN(c3ccccc3)CC2)c2ccccc21 | 88.4%
COc1ccc(C(=O)Nc2ccc(Cl)cc2C(=O)NCc2ccco2)cc1OC | 68.9%
Cc1cccc(N=C(N2CCOCC2)P(=O)(N2CCOCC2)N2CCOCC2)c1 | 92.6%

Compound | viability
COc1cccc(-n2c(Cc3cc(=O)[nH]c(=O)[nH]3)nnc2SCC(=O)Nc2ccccc2)c1 | 97.8%
Cc1ccc(C)c(SCC(=O)OCC(=O)Nc2ccc(S(=O)(=O)N3CCOCC3)cc2)c1 | 92.9%
CC(C)n1c(NCc2cc(Cl)ccc2O)nc2ccccc21 | 87.9%
c1ccc2c(c1)CCN(c1nc3ccccc3n3cnnc13)C2 | 68.9%
CC1CCN(S(=O)(=O)c2ccc(NC(=O)c3cccs3)cc2)CC1 | 75.8%
CCCCOc1ccc(C2(C)CC(=O)NC2=O)cc1 (stereo not given) | 91.8%
COc1ccc(C2C(C(=O)Nc3cccnc3)=C(C)Nc3nc(-c4ccco4)nn32)cc1 (stereo not given) | 104%
CN(CCNC(=O)C1CC(=O)N(C2CCCC2)C1)Cc1ccccc1 (stereo not given) | 98.3%
O=C(NCCCN1CCCC1=O)c1ccccc1NS(=O)(=O)c1ccc(F)cc1 | 94.1%
CCOC(=O)c1sc2nc3n(c(=O)c2c1C)CCCCC3 | 103%
CS(=O)(=O)N(CC(=O)NCc1ccco1)c1ccc(Cl)c(C(F)(F)F)c1 | 88.2%
CC(NS(=O)(=O)c1ccc(Br)cc1)C(c1cccs1)N1CCN(C)CC1 (stereo not given) | 84.2%
CCOC(=O)C1Cn2c(nc3c(c2=O)C(C)(CC)Cc2ccccc2-3)S1 (stereo not given) | 77.7%
COc1cccc(N2CCN(c3ncnc4c3cnn4-c3ccc(C)cc3C)CC2)c1 | 10.3% (active)
COc1ccc(N2CSC3=C(C#N)C(c4ccc(OC)c(OC)c4)CC(=O)N3C2)c(OC)c1 (stereo not given) | 81.7%
COc1ccc(-n2cnnc2)cc1 | 101%
COc1ccc(OCc2nnc3n2N=C(c2ccc(OC)cc2)CS3)cc1 | 66.4%
O=C(Nn1nnnc1Nc1ccccc1)C12CC3CC(CC(C3)C1)C2 | 86.5%
Cc1ccc(CCNC(=O)CS(=O)Cc2nc(-c3cccc(C)c3)oc2C)cc1 (stereo not given) | 86.9%
COCCCNC(=O)Cn1ncc2ccsc2c1=O | 101%
